Assay results published in PubChem BioAssay.
Values without a mark were called inactive. How the calls were made is not given here.

Test system: Botulinum neurotoxin type F light chain protease (Clostridium botulinum)
Experiment: Clostridium botulinum type F light chain protease inhibitors, microsphere substrate cleavage, validation (AID 588459)
Details: multiplex microsphere protease substrate cleavage assay, flow cytometry; at 10 µM; stronger effect = higher value

Compound	inhibition [%]
Nc1c2c(nc3ccccc13)CCCC2	5.3
CNCCCC1c2ccccc2C=Cc2ccccc21	-5.9
COc1ccc(CCN2CCC(Nc3nc4ccccc4n3Cc3ccc(F)cc3)CC2)cc1	-1.8
CN(C)c1ccc(Nc2c3c4c(cccc4n(C)c2=O)C(=O)c2ccccc2-3)cc1	-13.5
COc1ccc(-c2csc(-c3cccnc3)n2)cc1C	-2
COc1ccc(CCN2CNc3c(c(=O)n(C)c(=O)n3C)C2)cc1OC	22.1
COc1ccc2c(CC(=O)NCC3CCC(C(=O)O)CC3)cc(=O)oc2c1 (stereo not given)	1
CC(C)c1ccc(NC(=O)CNS(=O)(=O)c2ccc(F)cc2)cc1	1.6
Cc1cccc(OCC(=O)Nc2ccc(C(=O)NCC(C)C)cc2)c1	4.2
Cc1ccc2c(c1)C(O)(C1COC(C)(C)CC1=O)C(=O)N2C (stereo not given)	-1.1
COCC(C)NC(=O)c1ccc(CN2CCc3ccccc3C2)cc1 (stereo not given)	5.2
O=C(CCCN1C(=O)/C(=C\c2cccc(Br)c2)SC1=S)Nc1cccnc1	-1.7
CCC(=O)Nc1ccc(C(=O)N2CCN(C(=O)c3ccco3)CC2)cc1	-2.6
O=C(NC(CO)Cc1ccc([N+](=O)[O-])cc1)C(Cl)Cl (stereo not given)	0.6
O=Cc1ccccc1Oc1ccccc1	0.2
COc1cc(OC)c(C(=O)CCCN2CCCC2)c(OC)c1	2.9
CN(C)CCN(Cc1cccs1)c1ccccn1	2.5
Nc1cccc2c1nnn2C1OC(CO)C(O)C(O)C1O (stereo not given)	0.7
COc1ccc(CNC(=O)c2cc3c(=O)n4ccccc4nc3n(Cc3cccnc3)c2=N)cc1	-1.2
O=C(O)c1ccccc1OCCOc1ccccc1	3.5

Compound	inhibition [%]
COc1ccc(CC(=O)NCC2(c3ccc(OC)c(OC)c3)CCOCC2)cc1	3.5
O=C(O)Cc1ccc(O)c(F)c1	2.3
O=c1[nH]cnc2[nH]ncc12	4.1
COc1ccc2oc(C)c(C(N)=O)c2c1	-1.6
COc1ccc(NC(=O)N2CCCCC2c2cccnc2)cc1 (stereo not given)	2.7
NS(=O)(=O)c1ccc(CNC(=O)c2cc(-c3ccccc3)nc3ccccc23)cc1	0.5
OCCN1CCN(CCCN2c3ccccc3Sc3ccc(Cl)cc32)CC1	-0.8
CC(=O)O[C@]1(C(C)=O)CC[C@H]2[C@@H]3C[C@H](C)C4=CC(=O)CC[C@]4(C)[C@H]3CC[C@@]21C	0.4
CCOC(=O)c1cccc(P(C)(C)=O)c1	-1.1
Cc1oc2cc(O)ccc2c(=O)c1Oc1ccccc1Br	-1.1
CC(=O)[C@H]1[C@H](C#N)C[C@H]2[C@@H]3CC=C4C[C@@H](O)CC[C@]4(C)[C@H]3CC[C@@]21C	4.5
COCC1CCCN(Cc2cn[nH]c2-c2cc3ccccc3o2)C1 (stereo not given)	-0.1
C=C(C)[C@@H]1CC=C(CN2CCC(N3CCC(C(=O)N4CCCC4)CC3)CC2)CC1	7.8
CC(C)(S)[C@@H](N)C(=O)O	2.9
CCn1cc(C(=O)O)c(=O)c2ccc(C)nc21	1.3
O=C(/C=C/c1ccccc1)NC(=O)c1ccccc1O	-4.2
CC12CN3CC(C)(CN(C1)C3c1ccc([N+](=O)[O-])o1)C2 (stereo not given)	-3.2
Cc1ccccc1C(=O)Nc1ccccc1C(=O)NCC(C)C	-5.7
CCOC(=O)/C=C1\NC(C)(C)Cc2cc(OC)c(OC)cc21	0.2
CN(C)c1ccc(CNCCC(Cc2ccccc2)c2ccco2)cc1 (stereo not given)	-4.5

Molecular target: Botulinum neurotoxin type A (Clostridium botulinum) (UniProt P0DPI0)
Sequence (P0DPI0 whole entry, looked up): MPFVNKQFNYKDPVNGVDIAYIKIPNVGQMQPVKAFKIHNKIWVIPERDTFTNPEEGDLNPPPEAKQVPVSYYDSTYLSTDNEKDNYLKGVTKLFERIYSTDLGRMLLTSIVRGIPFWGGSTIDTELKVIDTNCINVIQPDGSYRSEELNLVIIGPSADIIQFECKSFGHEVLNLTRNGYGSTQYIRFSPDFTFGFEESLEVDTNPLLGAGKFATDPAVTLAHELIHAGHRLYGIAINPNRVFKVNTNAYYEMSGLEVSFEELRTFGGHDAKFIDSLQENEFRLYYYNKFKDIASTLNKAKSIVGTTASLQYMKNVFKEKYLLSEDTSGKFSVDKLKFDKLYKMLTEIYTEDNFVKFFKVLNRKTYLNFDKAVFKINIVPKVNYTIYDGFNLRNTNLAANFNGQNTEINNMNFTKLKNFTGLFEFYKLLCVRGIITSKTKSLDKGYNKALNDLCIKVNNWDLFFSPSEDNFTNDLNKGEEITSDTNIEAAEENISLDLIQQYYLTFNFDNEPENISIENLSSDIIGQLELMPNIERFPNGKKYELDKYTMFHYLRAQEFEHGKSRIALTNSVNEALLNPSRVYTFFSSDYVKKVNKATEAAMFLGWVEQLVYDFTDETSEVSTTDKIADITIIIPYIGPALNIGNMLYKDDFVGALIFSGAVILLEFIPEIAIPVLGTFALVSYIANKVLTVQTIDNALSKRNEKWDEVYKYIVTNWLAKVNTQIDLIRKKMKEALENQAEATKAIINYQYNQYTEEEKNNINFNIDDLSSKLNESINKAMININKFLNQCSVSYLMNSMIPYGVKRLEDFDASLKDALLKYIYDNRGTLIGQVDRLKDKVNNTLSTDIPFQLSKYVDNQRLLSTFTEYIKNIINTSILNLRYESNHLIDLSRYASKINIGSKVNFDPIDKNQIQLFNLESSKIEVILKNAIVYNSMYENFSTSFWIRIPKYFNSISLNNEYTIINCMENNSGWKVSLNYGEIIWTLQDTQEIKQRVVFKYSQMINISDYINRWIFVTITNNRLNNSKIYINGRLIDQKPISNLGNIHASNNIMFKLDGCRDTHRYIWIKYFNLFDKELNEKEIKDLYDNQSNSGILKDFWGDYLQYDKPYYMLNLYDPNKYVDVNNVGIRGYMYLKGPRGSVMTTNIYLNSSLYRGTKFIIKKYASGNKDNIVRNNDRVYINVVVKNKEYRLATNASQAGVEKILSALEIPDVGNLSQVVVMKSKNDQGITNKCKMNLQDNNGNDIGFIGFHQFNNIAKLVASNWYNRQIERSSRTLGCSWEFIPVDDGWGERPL
Experiment: BoNT/A light chain protease inhibitors, biochemical, multiplex microsphere flow cytometry, validation set (AID 588460)
Details: at 10 µM, stronger effect = higher value

Compound	inhibition [%]
Nc1c2c(nc3ccccc13)CCCC2	1.5
CNCCCC1c2ccccc2C=Cc2ccccc21	-1.6
COc1ccc(CCN2CCC(Nc3nc4ccccc4n3Cc3ccc(F)cc3)CC2)cc1	0.4
CN(C)c1ccc(Nc2c3c4c(cccc4n(C)c2=O)C(=O)c2ccccc2-3)cc1	-3.2
COc1ccc(-c2csc(-c3cccnc3)n2)cc1C	-1.6
COc1ccc(CCN2CNc3c(c(=O)n(C)c(=O)n3C)C2)cc1OC	8
COc1ccc2c(CC(=O)NCC3CCC(C(=O)O)CC3)cc(=O)oc2c1 (stereo not given)	-0.1
CC(C)c1ccc(NC(=O)CNS(=O)(=O)c2ccc(F)cc2)cc1	-0.9
Cc1cccc(OCC(=O)Nc2ccc(C(=O)NCC(C)C)cc2)c1	0.3
Cc1ccc2c(c1)C(O)(C1COC(C)(C)CC1=O)C(=O)N2C (stereo not given)	1.7
COCC(C)NC(=O)c1ccc(CN2CCc3ccccc3C2)cc1 (stereo not given)	0
O=C(CCCN1C(=O)/C(=C\c2cccc(Br)c2)SC1=S)Nc1cccnc1	-0.3
CCC(=O)Nc1ccc(C(=O)N2CCN(C(=O)c3ccco3)CC2)cc1	-1.9
O=C(NC(CO)Cc1ccc([N+](=O)[O-])cc1)C(Cl)Cl (stereo not given)	-1.5
O=Cc1ccccc1Oc1ccccc1	-2.2
COc1cc(OC)c(C(=O)CCCN2CCCC2)c(OC)c1	-0.9
CN(C)CCN(Cc1cccs1)c1ccccn1	-0.3
Nc1cccc2c1nnn2C1OC(CO)C(O)C(O)C1O (stereo not given)	0.1
COc1ccc(CNC(=O)c2cc3c(=O)n4ccccc4nc3n(Cc3cccnc3)c2=N)cc1	0.4
O=C(O)c1ccccc1OCCOc1ccccc1	2.5

Compound	inhibition [%]
COc1ccc(CC(=O)NCC2(c3ccc(OC)c(OC)c3)CCOCC2)cc1	-0.9
O=C(O)Cc1ccc(O)c(F)c1	-0.5
O=c1[nH]cnc2[nH]ncc12	0.8
COc1ccc2oc(C)c(C(N)=O)c2c1	0.5
COc1ccc(NC(=O)N2CCCCC2c2cccnc2)cc1 (stereo not given)	0.7
NS(=O)(=O)c1ccc(CNC(=O)c2cc(-c3ccccc3)nc3ccccc23)cc1	0.4
OCCN1CCN(CCCN2c3ccccc3Sc3ccc(Cl)cc32)CC1	0.8
CC(=O)O[C@]1(C(C)=O)CC[C@H]2[C@@H]3C[C@H](C)C4=CC(=O)CC[C@]4(C)[C@H]3CC[C@@]21C	-1.6
CCOC(=O)c1cccc(P(C)(C)=O)c1	-0.5
Cc1oc2cc(O)ccc2c(=O)c1Oc1ccccc1Br	-0.5
CC(=O)[C@H]1[C@H](C#N)C[C@H]2[C@@H]3CC=C4C[C@@H](O)CC[C@]4(C)[C@H]3CC[C@@]21C	1.4
COCC1CCCN(Cc2cn[nH]c2-c2cc3ccccc3o2)C1 (stereo not given)	-1.5
C=C(C)[C@@H]1CC=C(CN2CCC(N3CCC(C(=O)N4CCCC4)CC3)CC2)CC1	0.8
CC(C)(S)[C@@H](N)C(=O)O	-0.8
CCn1cc(C(=O)O)c(=O)c2ccc(C)nc21	-1.5
O=C(/C=C/c1ccccc1)NC(=O)c1ccccc1O	-1.7
CC12CN3CC(C)(CN(C1)C3c1ccc([N+](=O)[O-])o1)C2 (stereo not given)	-1.4
Cc1ccccc1C(=O)Nc1ccccc1C(=O)NCC(C)C	-0.4
CCOC(=O)/C=C1\NC(C)(C)Cc2cc(OC)c(OC)cc21	-0.4
CN(C)c1ccc(CNCCC(Cc2ccccc2)c2ccco2)cc1 (stereo not given)	-0.8
